Source: the supplement of paper PMC10849652
Targets with a hit are over-represented here; the source holds about 8,800 in all. About 0.5% of all pairs of compound and target were hits.

Experiments:
Test in all cases: log2 fold change, soluble protein after heating vs DMSO (PISA); higher = thermal stabilisation; K562 lysate, 10 uM; active = over 0.2 and 3.5 SD of the protein, either way, in both replicates (recomputed)
[1] = compound: C#Cc1cccc(Nc2ncnc3cc(OCCOC)c(OCCOC)cc23)c1 [erlotinib]
In short: (§1)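 The values are log-two fold changes in thermal stability compared with solvent controls and come from duplicates. They were obtained by TMTpro 16plex LC-MS/MS, with channel sums equalised, on the supernatant after 21,000xg for 90 min. That supernatant came from crude K562 extract at 1 mg/mL protein treated with 10 μM compound for 30 min, heated for 3 min across 48°C-58°C, pooled and brought to 0.5% NP-40 at 4°C.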

[2] = compound: C/C(=N\NC(=O)C1=CC(=CC=C1)S(=O)(=O)N2CCOCC2)/C3=C(C=CC(=C3)Cl)O
In short: as §1

[3] = compound: C1=CC(=CC=C1C2=NC3=C(N2)C=C(C=C3)C(=O)N)OC4=CC=C(C=C4)Cl
In short: as §1

[4] = compound: C1=CC2=C(C=CC(=C2)/C=C\3/C(=O)NC(=NCC4=CC=CS4)S3)N=C1
In short: as §1

[5] = compound: C1=CC2=NC=CN=C2C=C1/C=C/3\C(=O)NC(=O)S3
In short: as §1

[6] = compound: C1=CC=C(C=C1)C2=NC(=C(N2)C3=CC=NC=C3)C4=CC(=C(C=C4)Cl)O
In short: as §1

[7] = compound: C1=CC=C2C(=C1)C3=NNC4=CC=CC(=C43)C2=O
In short: as §1

[8] = compound: C1CCN(C1)C(=O)NC2=CC=CC(=C2)NC3=NC=C(C(=N3)NCCC4=CN=CN4)Br
In short: as §1

[9] = compound: C1CN(CCC1(CC2=CC=C(C=C2)Cl)N)C3=NC=NC4=C3C=CN4
In short: as §1

[10] = compound: C1COCCN1CCN2C3=CC=CC=C3N=C2NC(=O)C4=CC(=CC=C4)[N+](=O)[O-] [IRAK-1-4 Inhibitor I]
In short: as §1

Measured: log2 fold change

LRPPRC (UniProt P42704)
inactive: [1] 0.04 | [2] 0.028 | [3] -0.02 | [4] 0.048 | [5] 0.067 | [6] -0.004 | [7] -0.017 | [8] -0.012 | [9] 0.006 | [10] 0.006

LARP4B (UniProt Q92615)
inactive: [1] -0.019 | [2] 0.013 | [3] -0.027 | [4] -0.005 | [5] 0.009 | [6] -0.021 | [7] 0.033 | [8] 0.012 | [9] -0.033 | [10] -0.025

MOCS3 (UniProt O95396)
inactive: [1] 0.047 | [2] 0.01 | [3] -0.033 | [4] -0.135 | [5] -0.011 | [6] -0.003 | [7] -0.02 | [8] 0.143 | [9] -0.07 | [10] 0.049

LARS2 (UniProt Q15031)
active: [3] 0.549
inactive: [1] 0.027 | [2] 0.033 | [4] -0.012 | [5] -0.041 | [6] 0.014 | [7] 0.029 | [8] 0.03 | [9] 0.039 | [10] -0.021

MORC2 (UniProt Q9Y6X9)
inactive: [1] 0.039 | [2] -0.05 | [3] -0.002 | [4] 0.015 | [5] -0.016 | [6] -0.001 | [7] -0.033 | [8] 0.006 | [9] -0.023 | [10] 0.034

MAPKAPK5 (UniProt Q8IW41)
Chain of UniProt Q8IW41 (Q8IW41 whole entry, looked up): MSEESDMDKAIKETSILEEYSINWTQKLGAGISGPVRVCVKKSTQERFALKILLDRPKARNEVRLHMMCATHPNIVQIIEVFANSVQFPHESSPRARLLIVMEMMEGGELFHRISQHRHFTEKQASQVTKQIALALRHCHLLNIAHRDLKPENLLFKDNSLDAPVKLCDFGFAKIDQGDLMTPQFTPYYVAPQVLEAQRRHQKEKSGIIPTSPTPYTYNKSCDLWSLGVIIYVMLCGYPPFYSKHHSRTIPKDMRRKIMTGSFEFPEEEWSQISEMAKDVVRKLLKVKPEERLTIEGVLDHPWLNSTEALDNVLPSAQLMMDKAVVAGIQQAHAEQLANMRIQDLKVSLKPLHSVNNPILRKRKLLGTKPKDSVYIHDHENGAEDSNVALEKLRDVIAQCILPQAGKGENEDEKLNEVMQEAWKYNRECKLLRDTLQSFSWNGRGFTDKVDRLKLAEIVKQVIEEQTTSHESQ
active: [7] 0.276
inactive: [1] -0.058 | [2] -0.045 | [3] 0.016 | [4] 0.12 | [5] 0.007 | [6] -0.024 | [8] 0.035 | [9] 0.031 | [10] -0.049

MED14 (UniProt O60244)
inactive: [1] -0.012 | [2] 0.018 | [3] 0.008 | [4] 0.027 | [5] 0.015 | [6] 0 | [7] -0.066 | [8] -0.014 | [9] -0.042 | [10] 0.005

LLGL1 (UniProt Q15334)
inactive: [1] 0.036 | [2] -0.06 | [3] 0.021 | [4] 0.02 | [5] 0.007 | [6] 0.001 | [7] -0.112 | [8] -0.08 | [9] 0.018 | [10] -0.136

MED16 (UniProt Q9Y2X0)
inactive: [1] 0.018 | [2] -0.033 | [3] 0.001 | [4] 0.019 | [5] -0.011 | [6] 0.008 | [7] -0.071 | [8] 0.01 | [9] -0.045 | [10] -0.001

MRPL15 (UniProt Q9P015)
inactive: [1] 0.037 | [2] -0.16 | [3] 0.051 | [4] -0.026 | [5] -0.055 | [6] -0.017 | [7] 0.004 | [8] -0.023 | [9] -0.016 | [10] 0.034

MARK1 (UniProt Q9P0L2)
Chain of UniProt Q9P0L2 (Q9P0L2 whole entry, looked up): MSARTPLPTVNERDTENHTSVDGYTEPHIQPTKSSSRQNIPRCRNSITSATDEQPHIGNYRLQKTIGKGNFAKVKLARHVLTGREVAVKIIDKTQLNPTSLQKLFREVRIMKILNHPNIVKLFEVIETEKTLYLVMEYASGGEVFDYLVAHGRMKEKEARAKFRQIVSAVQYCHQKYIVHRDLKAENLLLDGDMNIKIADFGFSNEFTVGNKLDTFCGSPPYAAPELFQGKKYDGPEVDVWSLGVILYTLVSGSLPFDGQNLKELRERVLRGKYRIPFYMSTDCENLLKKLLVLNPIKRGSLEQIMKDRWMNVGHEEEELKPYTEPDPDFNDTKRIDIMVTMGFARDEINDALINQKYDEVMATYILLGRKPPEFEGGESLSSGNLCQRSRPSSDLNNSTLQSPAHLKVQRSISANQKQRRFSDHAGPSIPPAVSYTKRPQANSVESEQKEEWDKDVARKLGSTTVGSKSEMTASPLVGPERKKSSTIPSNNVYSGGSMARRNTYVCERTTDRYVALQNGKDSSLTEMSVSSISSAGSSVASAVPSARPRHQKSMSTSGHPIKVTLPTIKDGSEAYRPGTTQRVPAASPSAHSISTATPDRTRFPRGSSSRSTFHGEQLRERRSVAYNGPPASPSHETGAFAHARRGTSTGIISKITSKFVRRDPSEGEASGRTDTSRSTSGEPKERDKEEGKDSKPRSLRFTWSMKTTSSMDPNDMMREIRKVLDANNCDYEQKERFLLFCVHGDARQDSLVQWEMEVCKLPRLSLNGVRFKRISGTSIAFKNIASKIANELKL
inactive: [1] 0.105 | [2] 0.006 | [3] -0.018 | [4] 0.029 | [5] -0.01 | [6] -0.001 | [7] -0.26 | [8] -0.255 | [9] -0.111 | [10] -0.045

MAPK6 (UniProt Q16659)
Chain of UniProt Q16659 (Q16659 whole entry, looked up): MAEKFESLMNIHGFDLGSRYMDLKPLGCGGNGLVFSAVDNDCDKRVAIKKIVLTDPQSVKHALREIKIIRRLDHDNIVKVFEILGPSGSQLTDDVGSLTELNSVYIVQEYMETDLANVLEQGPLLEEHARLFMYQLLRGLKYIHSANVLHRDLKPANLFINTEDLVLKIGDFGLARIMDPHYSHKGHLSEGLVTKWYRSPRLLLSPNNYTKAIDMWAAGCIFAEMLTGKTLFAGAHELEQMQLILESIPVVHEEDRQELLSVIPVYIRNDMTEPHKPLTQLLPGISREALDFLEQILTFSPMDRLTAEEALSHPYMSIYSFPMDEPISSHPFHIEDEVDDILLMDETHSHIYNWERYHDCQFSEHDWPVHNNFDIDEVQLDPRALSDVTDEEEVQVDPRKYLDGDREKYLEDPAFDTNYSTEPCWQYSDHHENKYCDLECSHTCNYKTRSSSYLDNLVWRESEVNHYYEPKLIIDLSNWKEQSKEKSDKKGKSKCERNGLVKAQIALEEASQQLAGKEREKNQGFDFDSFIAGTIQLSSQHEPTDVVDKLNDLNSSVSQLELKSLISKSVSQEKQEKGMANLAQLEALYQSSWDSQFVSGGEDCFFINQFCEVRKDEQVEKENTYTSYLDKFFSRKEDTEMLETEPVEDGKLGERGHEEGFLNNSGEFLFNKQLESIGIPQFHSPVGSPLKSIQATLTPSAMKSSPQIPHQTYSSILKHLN
inactive: [1] -0.004 | [2] 0.036 | [3] 0.019 | [4] 0.006 | [5] 0.015 | [6] 0.001 | [7] 0.069 | [8] 0.068 | [9] 0.015 | [10] -0.027

MGAT5 (UniProt Q09328)
inactive: [1] 0.037 | [2] 0.03 | [3] 0.087 | [4] 0.044 | [5] 0.078 | [6] -0.003 | [7] 0.132 | [8] -0.03 | [9] 0.066 | [10] -0.05

MPZL1 (UniProt O95297)
Chain of UniProt O95297 (O95297 whole entry, looked up): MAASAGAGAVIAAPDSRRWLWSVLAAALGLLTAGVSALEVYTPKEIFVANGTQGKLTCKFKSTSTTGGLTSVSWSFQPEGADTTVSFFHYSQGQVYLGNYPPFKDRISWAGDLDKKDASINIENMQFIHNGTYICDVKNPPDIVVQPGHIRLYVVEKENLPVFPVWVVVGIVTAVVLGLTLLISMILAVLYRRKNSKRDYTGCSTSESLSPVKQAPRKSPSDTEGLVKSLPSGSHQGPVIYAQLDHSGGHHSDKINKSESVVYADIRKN
inactive: [1] -0.057 | [2] 0.068 | [3] -0.036 | [4] 0.003 | [5] -0.042 | [6] 0.017 | [7] -0.005 | [8] 0.015 | [9] -0.04 | [10] 0.015

KIF4A (UniProt O95239)
inactive: [1] 0.015 | [2] -0.022 | [3] -0.042 | [4] 0.02 | [5] 0.022 | [6] 0.014 | [7] -0.033 | [8] -0.026 | [9] 0.031 | [10] -0.01

LAS1L (UniProt Q9Y4W2)
Chain of UniProt Q9Y4W2 (Q9Y4W2 whole entry, looked up): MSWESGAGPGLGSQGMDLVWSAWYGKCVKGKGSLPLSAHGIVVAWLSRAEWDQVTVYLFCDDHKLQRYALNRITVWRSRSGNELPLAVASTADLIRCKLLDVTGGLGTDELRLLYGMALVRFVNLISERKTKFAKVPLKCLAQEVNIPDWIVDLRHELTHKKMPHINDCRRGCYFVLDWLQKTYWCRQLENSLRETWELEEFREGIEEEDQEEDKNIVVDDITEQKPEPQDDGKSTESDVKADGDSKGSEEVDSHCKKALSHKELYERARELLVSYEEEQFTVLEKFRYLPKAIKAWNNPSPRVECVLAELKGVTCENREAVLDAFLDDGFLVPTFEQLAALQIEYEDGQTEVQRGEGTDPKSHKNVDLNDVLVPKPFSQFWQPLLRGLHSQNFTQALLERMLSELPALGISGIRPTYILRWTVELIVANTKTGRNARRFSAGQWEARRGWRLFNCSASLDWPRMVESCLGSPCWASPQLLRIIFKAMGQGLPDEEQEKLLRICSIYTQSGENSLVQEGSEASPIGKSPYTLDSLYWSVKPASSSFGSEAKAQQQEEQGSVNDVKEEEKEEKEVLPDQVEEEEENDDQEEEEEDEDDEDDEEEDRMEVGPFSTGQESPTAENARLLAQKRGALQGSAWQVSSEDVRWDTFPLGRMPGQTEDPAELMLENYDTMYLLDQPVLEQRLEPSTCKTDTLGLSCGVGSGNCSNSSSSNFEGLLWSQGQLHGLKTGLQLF
inactive: [1] 0.053 | [2] -0.011 | [3] -0.003 | [4] -0.018 | [5] 0.022 | [6] 0.007 | [7] 0.028 | [8] -0.004 | [9] -0.027 | [10] -0.002

MINK1 (UniProt Q8N4C8)
inactive: [1] 0.057 | [2] 0.058 | [3] -0.059 | [4] 0.135 | [5] 0.045 | [6] -0.141 | [7] 0 | [8] 0.016 | [9] -0.037 | [10] 0.061

MAST2 (UniProt Q6P0Q8)
inactive: [1] 0.044 | [2] -0.054 | [3] 0.142 | [4] 0.003 | [6] -0.03 | [7] 0.099 | [8] 0.038 | [9] -0.046 | [10] 0.073
active: [5] -0.588

KIF4B (UniProt Q2VIQ3)
inactive: [1] -0.018 | [2] -0.035 | [3] -0.017 | [4] 0.032 | [5] -0.005 | [6] 0.034 | [7] 0.004 | [8] -0.003 | [9] -0.027 | [10] -0.061

LIG4 (UniProt P49917)
inactive: [1] 0.107 | [2] 0.014 | [3] -0.04 | [4] 0.028 | [5] 0.002 | [6] 0.024 | [7] -0.003 | [8] 0.009 | [9] -0.057 | [10] -0.001

KRI1 (UniProt Q8N9T8)
inactive: [1] -0.017 | [2] -0.038 | [3] -0.017 | [4] -0.1 | [5] -0.012 | [6] 0.02 | [7] -0.138 | [8] 0.033 | [9] -0.04 | [10] 0.047

MOSPD2 (UniProt Q8NHP6)
Chain of UniProt Q8NHP6 (Q8NHP6 whole entry, looked up): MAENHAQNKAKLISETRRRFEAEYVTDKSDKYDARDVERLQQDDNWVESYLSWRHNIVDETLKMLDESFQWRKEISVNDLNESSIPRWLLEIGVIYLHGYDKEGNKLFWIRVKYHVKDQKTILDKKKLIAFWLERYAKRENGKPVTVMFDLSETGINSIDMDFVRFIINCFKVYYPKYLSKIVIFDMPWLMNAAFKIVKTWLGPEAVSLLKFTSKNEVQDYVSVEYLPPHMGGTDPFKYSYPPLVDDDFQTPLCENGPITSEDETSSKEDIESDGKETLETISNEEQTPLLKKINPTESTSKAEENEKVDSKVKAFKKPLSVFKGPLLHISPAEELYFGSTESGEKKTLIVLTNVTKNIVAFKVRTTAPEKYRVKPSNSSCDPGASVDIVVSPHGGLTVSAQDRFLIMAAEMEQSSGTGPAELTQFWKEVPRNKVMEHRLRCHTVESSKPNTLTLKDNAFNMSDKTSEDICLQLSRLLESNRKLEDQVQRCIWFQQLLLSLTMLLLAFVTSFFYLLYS
inactive: [1] -0.049 | [2] 0.152 | [3] 0 | [4] 0.072 | [5] 0.027 | [6] -0.015 | [7] 0.157 | [8] -0.062 | [9] -0.023 | [10] 0.057

LYAR (UniProt Q9NX58)
Chain of UniProt Q9NX58 (Q9NX58 whole entry, looked up): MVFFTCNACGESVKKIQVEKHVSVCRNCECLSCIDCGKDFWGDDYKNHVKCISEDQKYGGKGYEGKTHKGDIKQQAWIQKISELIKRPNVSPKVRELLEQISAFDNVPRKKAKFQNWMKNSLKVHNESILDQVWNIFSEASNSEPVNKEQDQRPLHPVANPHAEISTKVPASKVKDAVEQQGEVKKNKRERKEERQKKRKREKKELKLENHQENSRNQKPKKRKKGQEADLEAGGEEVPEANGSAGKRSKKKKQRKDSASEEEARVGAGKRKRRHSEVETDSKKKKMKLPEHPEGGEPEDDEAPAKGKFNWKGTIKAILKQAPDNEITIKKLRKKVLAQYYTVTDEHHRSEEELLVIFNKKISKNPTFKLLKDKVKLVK
inactive: [1] -0.007 | [2] -0.004 | [3] 0 | [4] -0.007 | [5] -0.011 | [6] 0.046 | [7] 0.018 | [8] 0.007 | [9] -0.003 | [10] -0.018

MED13L (UniProt Q71F56)
inactive: [1] 0.048 | [2] -0.049 | [3] 0.03 | [4] 0.024 | [5] 0.034 | [6] -0.014 | [7] -0.035 | [8] 0.024 | [9] 0.013 | [10] 0.061

MGST1 (UniProt P10620)
Chain of UniProt P10620 (P10620 whole entry, looked up): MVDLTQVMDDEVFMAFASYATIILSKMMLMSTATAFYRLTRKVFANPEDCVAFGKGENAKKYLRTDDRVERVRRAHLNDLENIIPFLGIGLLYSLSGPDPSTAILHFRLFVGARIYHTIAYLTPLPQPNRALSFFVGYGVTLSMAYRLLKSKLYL
inactive: [1] -0.041 | [2] -0.068 | [3] 0.016 | [4] -0.051 | [5] 0.024 | [6] -0.031 | [7] -0.036 | [8] -0.07 | [9] 0.089 | [10] 0.067

LIMK2 isoform 3 (UniProt P53671)
Chain of UniProt P53671 (P53671 whole entry, looked up): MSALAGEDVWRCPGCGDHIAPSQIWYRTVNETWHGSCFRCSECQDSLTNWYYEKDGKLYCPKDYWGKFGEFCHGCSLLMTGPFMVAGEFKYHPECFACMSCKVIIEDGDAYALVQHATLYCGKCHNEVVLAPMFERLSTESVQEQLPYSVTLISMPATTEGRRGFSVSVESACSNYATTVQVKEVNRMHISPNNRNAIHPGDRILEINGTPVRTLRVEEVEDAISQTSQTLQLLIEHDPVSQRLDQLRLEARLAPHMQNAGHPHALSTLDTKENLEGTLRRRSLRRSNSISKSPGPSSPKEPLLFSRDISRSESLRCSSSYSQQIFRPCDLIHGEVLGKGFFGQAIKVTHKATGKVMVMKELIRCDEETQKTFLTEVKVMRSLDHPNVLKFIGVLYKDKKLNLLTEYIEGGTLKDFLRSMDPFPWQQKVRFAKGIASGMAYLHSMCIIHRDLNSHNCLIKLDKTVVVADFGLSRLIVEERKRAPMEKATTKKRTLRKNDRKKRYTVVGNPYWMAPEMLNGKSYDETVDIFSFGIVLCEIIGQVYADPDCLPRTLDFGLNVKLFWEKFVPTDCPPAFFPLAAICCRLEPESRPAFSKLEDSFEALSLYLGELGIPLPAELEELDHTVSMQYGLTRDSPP
inactive: [1] -0.013 | [2] -0.038 | [3] -0.048 | [4] 0.062 | [5] 0.053 | [6] 0.016 | [7] 0.003 | [8] -0.002 | [9] 0.001 | [10] -0.031

LBR (UniProt Q14739)
inactive: [1] 0.03 | [2] 0.052 | [3] -0.066 | [4] -0.021 | [5] -0.081 | [6] -0.028 | [7] -0.08 | [8] -0.032 | [9] 0.005 | [10] 0.028

KNOP1 (UniProt Q1ED39)
inactive: [1] -0.018 | [2] -0.011 | [3] -0.006 | [4] -0.176 | [5] 0.019 | [6] 0.008 | [7] 0.109 | [8] -0.128 | [9] 0.118 | [10] 0.123

MBTPS1 (UniProt Q14703)
inactive: [1] 0.033 | [2] -0.022 | [3] -0.044 | [4] -0.009 | [5] -0.053 | [6] 0.029 | [7] -0.014 | [8] -0.029 | [9] 0.131 | [10] -0.026
